From PubChem BioAssay (NCI)
The panel holds about 79,000 compounds, 15% with a hit somewhere; the sample as a whole holds those more often. No stated cut-off is given here; in the data, active means growth inhibition above about 70%; inactive means the rest.

Experiments:
[1] = NCI Yeast Anticancer Drug Screen. Data for the rad50 strain (AID 155);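 further: 0% = growth of vehicle-only cultures of the same strain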; conditions: S. cerevisiae rad50 strain growth inhibition; at 50.0 µM; hits give high values
Procedure, shortened: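 Genetically altered yeast (DNA repair pathway); compound treatment; growth inhibition vs vehicle ctrl.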

[2] = NCI Yeast Anticancer Drug Screen. Data for the mec2-1 strain (AID 157); conditions: S. cerevisiae mec2-1 strain, at 50.0 µM, hits give high values
Procedure, shortened: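 Test agents were screened against the mec2-1 yeast strain, with defined DNA repair or cell cycle alteration. Growth was scored as inhibition against vehicle-only controls.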

[3] = NCI Yeast Anticancer Drug Screen. Data for the sgs1 mgt1 strain (AID 161);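 further: 0% = growth of cultures given vehicle only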; conditions: S. cerevisiae sgs1 mgt1 strain, at 50.0 µM, hits give high values
Procedure, shortened: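 Test agents were incubated with a DNA-repair-mutant yeast strain. Growth was then read and compared against vehicle-treated controls.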

[4] = NCI Yeast Anticancer Drug Screen. Data for the cln2 rad14 strain (AID 165);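 further: 0% = growth equal to vehicle treated cultures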; conditions: S. cerevisiae cln2 rad14 strain, at 50.0 µM, hits give high values
Procedure, shortened: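 Growth of compound-exposed yeast (cln2 rad14 genotype) measured and expressed as inhibition relative to vehicle.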

[5] = NCI Yeast Anticancer Drug Screen. Data for the bub3 strain (AID 167); conditions: S. cerevisiae bub3 mutant strain, at 50.0 µM, hits give high values
Procedure, shortened: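 Yeast carrying a defined mutation is treated with each compound, and growth is compared with that of vehicle-exposed cells to give inhibition.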

[6] = NCI Yeast Anticancer Drug Screen. Data for the mlh1 rad18 strain (AID 175); conditions: S. cerevisiae mlh1 rad18 strain growth inhibition; at 50.0 µM; hits give high values
Procedure, shortened: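 In this whole-cell yeast screen, a strain with altered DNA damage repair is challenged with compound, and its growth is measured against matched vehicle-treated controls.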

Measured: growth inhibition

CCC(O)C(=O)O (centres undefined)
inactive: [1] -28.6% | [2] -26.8% | [3] -20.9% | [4] -11.2% | [5] -9.9% | [6] -27.4%

CCCCCCCCCCCOC(=O)CCl
inactive: [1] 1.4% | [2] -13% | [3] -16.9% | [4] -12.3% | [5] -12.8% | [6] -7.4%

COc1cc(OC)c(NC(=O)/C=C/c2ccccc2)cc1Cl
inactive: [1] -3.45% | [2] -75.7% | [3] 7.85% | [4] -21.4% | [5] 11.2% | [6] 21%

Nc1ccc2nnn(OC3CCCC3)c2c1
inactive: [1] 40.2% | [2] 13.9% | [3] 3.55% | [4] 9.4% | [5] -4.05% | [6] 0.4%

COc1ccc(C2=C(c3ccccc3)C(=O)C(c3ccccc3)=C2c2ccccc2)cc1
inactive: [1] -12.9% | [2] -12.9% | [3] -8.7% | [4] 13.2% | [5] -1.7% | [6] -6.05%

Cc1ccc(Nc2nc(C)c(C(=O)CC(=O)C(=O)Nc3c(C)cccc3C(C)(C)C)s2)cc1
inactive: [1] 14.2% | [2] -17.6% | [3] -0.4% | [4] -19.2% | [5] -1.05% | [6] 2.85%

Oc1ccc(-c2c3ccccc3c(-c3ccc(OCCBr)cc3)c3ccccc23)cc1
inactive: [1] -24.2% | [2] -9.75% | [3] -9.9% | [4] 4.65% | [5] -11.3% | [6] 7.4%

CC(C1=CC=C2[C@@H]3CCC4CC(N(C)C)CC[C@]4(C)C3CC[C@]12C)N(C)C=O (some centres undefined)
inactive: [1] 6.8% | [2] 8.6% | [3] -16.2% | [4] 6.35% | [5] 4.45% | [6] 1.65%

COC(OC)C1(CCc2ccccc2)NC(=O)N(C)C1=O (centres undefined)
inactive: [1] -17.4% | [2] 2.2% | [3] 5.6% | [4] -19.9% | [5] 25.6% | [6] -0.65%

COc1ccccc1C(N)c1ccccc1 (centres undefined)
inactive: [1] -13.1% | [2] -0.75% | [3] 15.9% | [4] 5.8% | [5] -0.7% | [6] 13.6%

C/C(=N\[N+](C)(C)C)c1ccc(C)c(C)c1
inactive: [1] 9.45% | [2] -38% | [3] -23.2% | [4] 17.9% | [5] -56.2% | [6] -5%

C#CC(C)(C)OC(=O)Nc1ccc(Cl)cc1
inactive: [1] 27.4% | [2] 16.2% | [3] -0.35% | [4] -44.2% | [5] 7.9% | [6] 13.1%

CCOC(=O)Oc1ccc(Cl)cc1Cl
inactive: [1] 3.2% | [2] 14.1% | [3] 2.55% | [4] 5.2% | [5] -4.4% | [6] -3.8%

CC(=O)[C@@]1(O)CC[C@H]2[C@@H]3C[C@H](C)C4=CC(=O)CC[C@]4(C)[C@H]3[C@@H](O)C[C@@]21C
inactive: [1] -27.9% | [2] -8.8% | [3] -19.1% | [4] -36.2% | [5] 12.7% | [6] -22.4%

O=C(Cc1ccccc1)Nc1ccc([N+](=O)[O-])cc1Cl
inactive: [1] 4.95% | [2] 16.1% | [3] 23.4% | [4] 2.1% | [5] 6.5% | [6] 38.1%

CCOC(=O)C1CC(C)c2[nH]c3ccccc3c21 (centres undefined)
inactive: [1] 2.2% | [2] 6.9% | [3] -5.15% | [4] -25% | [5] -12% | [6] -13%

C#CC(OC(=O)NC(C(=O)OC)C(C)C)(c1ccccc1)c1ccccc1 (centres undefined)
inactive: [1] 31.1% | [2] -10.3% | [3] 14.3% | [4] -4.85% | [5] 0.2% | [6] 7.55%

CCCO[C@@H]1[C@@H](OC(C)=O)[C@@H](OC(C)=O)C(C)(C)/C=C/[C@H](C)C(=O)[C@@]2(OC(C)=O)C[C@@](C)(OC(C)=O)[C@H](OC(C)=O)[C@@H]2[C@H]2OC(=O)CC[C@@]12OC(=O)c1ccccc1
inactive: [1] -14.7% | [2] -24.2% | [3] -56.5% | [4] -16.1% | [5] -48.8% | [6] -29.1%

CCOC(=O)Nc1c2ccccc2c(NC(=O)OCC)c2cc(Cl)ccc12
inactive: [1] 4.2% | [2] -1.75% | [3] 3.75% | [4] 3.25% | [5] 2.85% | [6] 19.8%

NC(=O)/C(=C\c1ccncc1)c1cccc2ccccc12
inactive: [1] -0.55% | [2] -5.1% | [3] -41.1% | [4] -3.35% | [5] -44% | [6] -7.05%

NCCNCCCCCCNC(=O)c1cccc2cc3ccccc3nc12
inactive: [1] -6.7% | [2] -25.4% | [3] -30.1% | [4] -7.55% | [5] -14% | [6] -102%

CC(=O)O[C@H]1[C@@H]2[C@@H]3[C@@H](C[C@H]1C)[C@@H](C)CO[C@@]1(C)CC/C=C(/C)C[C@@H]2O[C@@H]31
inactive: [1] -3.9% | [2] -1.75% | [3] 0.15% | [4] -19.1% | [5] -12.8% | [6] -8.95%

COc1ccc(CC(C)C(C)Cc2ccc(OC)c(OC)c2)cc1OC (centres undefined)
inactive: [1] 4.9% | [2] 9.15% | [3] 1.6% | [4] -4.75% | [5] 4.25% | [6] -3.6%

CC(C)CC(=O)OC1=C(O)C(=O)C(OC(=O)CC(C)C)=C(O)C1=O
inactive: [1] -5.45% | [2] -13.7% | [3] 2.1% | [4] -62.4% | [5] 0.1% | [6] 5.65%

CC1(C)CCC2(C)CC=C3C(C)(CCC4C3(C)CCC3C(C)(C)C(O)CCC43C)C2C1 (centres undefined)
inactive: [1] 0.9% | [2] -4.2% | [3] -23.2% | [4] -10.3% | [5] -18% | [6] -10.4%

O=C(O)C1(N(CCO)CCO)CCCC1
inactive: [1] -15.6% | [2] -11.7% | [3] 3.4% | [4] -35.3% | [5] -11.2% | [6] -1.65%

COC(=O)C(CCc1ccc([N+](=O)[O-])cc1)(CCc1ccc([N+](=O)[O-])cc1)C(C)=O
inactive: [1] 5.9% | [2] -10% | [3] 4.55% | [4] -19.9% | [5] 19.7% | [6] 28.6%

CCOC(=O)C(C)(C)c1cn(C)c2ccccc12
inactive: [1] -7.05% | [2] -9.9% | [3] -2.7% | [4] -4.8% | [5] -6.55% | [6] 7.4%

CC(NCCCNC(C)C(=O)O)C(=O)O (centres undefined)
inactive: [1] 21.8% | [2] 1.45% | [3] 26.8% | [4] 32.3% | [5] 11.1% | [6] 13.4%

CCOC(=O)c1c(Br)c2c3ccccc3c3ccccc3n2c1C
inactive: [1] 1.7% | [2] -4.9% | [3] -3.75% | [4] -11.8% | [5] 1.8% | [6] 7.25%

COc1ccc(/C(=N\NC(=O)C(=O)NN)C(c2ccc(OC)cc2)C2(O)C(=O)Nc3ccccc32)cc1 (centres undefined)
inactive: [1] -19.6% | [2] -20.2% | [3] -22.6% | [4] -65.1% | [5] 12.9% | [6] -18.1%

COc1ccc(CCN2C(CC(=O)c3ccccc3)CCCC2CC(=O)c2ccccc2)cc1 (centres undefined)
inactive: [1] -29.6% | [2] -29.1% | [3] -23.8% | [4] -0.8% | [5] -17.5% | [6] -18.7%

Cc1ccc2occ(-c3nnc(NC(=O)c4ccccc4)s3)c(=O)c2c1
inactive: [1] -36.2% | [2] -9.75% | [3] -11.7% | [4] -26.6% | [5] -7.35% | [6] -23.2%

CCCCCC/C(C)=N/O
inactive: [1] -1.8% | [2] 3.75% | [3] 0.8% | [4] 4.85% | [5] 10.7% | [6] -6.2%

CCn1c2ccc(C=O)cc2c2cc([N+](=O)[O-])ccc21
inactive: [1] 6.25% | [2] -2.1% | [3] 7.2% | [4] -0.05% | [5] -4.7% | [6] 15.1%

CCCCCCCCCCCC(=O)Nc1ccc(NC(C)=O)cc1
inactive: [1] 8.25% | [2] 25.1% | [3] 22.6% | [4] -14% | [5] 24.9% | [6] 23.9%

O=S(=O)(Nc1ccn(-c2ccccc2)n1)c1ccc(NCc2c3ccccc3nc3cc(Cl)ccc23)cc1
inactive: [1] 17.1% | [2] 21.2% | [3] 15.8% | [4] -24.2% | [5] -13.6% | [6] 23.6%

CCOC(=O)c1ccc(CCCN)cc1
inactive: [1] -17.8% | [2] -13.2% | [3] 12.9% | [4] -28.2% | [5] -10% | [6] 0.65%

CCCCc1c(O)c(N=NC(=O)C[N+](C)(C)C)c2ccccc2c1O
inactive: [1] 31.5% | [2] 40.2% | [3] 22.8% | [4] 11.6% | [5] 0.85% | [6] 36.9%
